Results reported in PubChem BioAssay.
A number with no mark means an inactive call. Active and inactive are the calls of the source.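 The calls were made as follows, unless noted: active = inhibition above 50%; inactive = the rest.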

Test: antimalarial activity against Dd2 strain (AID 2302;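 active = growth inhibition above 50% at the single 2 µM test dose, taken to imply half-maximal potency below 2 µM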;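 also: 0% = DMSO untreated growth and 100% = chloroquine plus artemisinin killed control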)
Details: P. falciparum Dd2 in RBCs, LDH growth readout, 72 h; at 2 µM; active compounds read high

| Structure (SMILES) | growth inhibition |
| --- | --- |
| O=[N+]([O-])c1cccc(C=NNc2ccnc3cc(F)ccc23)c1 | 100% (active) |
| COc1cc(N(Cc2ccc(F)cc2)C(=O)c2ccc(-c3ccccc3)cc2)ccc1OCCN1CCCC1 | 4% |
| CCCCNc1c(C(=O)OCC)c(C)nc2c1[nH]c1ccccc12 | 58% (active) |
| COc1ccc(/C=C/C(=O)NCCCCCN2CCC(c3c[nH]c4ccccc34)CC2)cc1O | 1% |
| CCc1cc2c(Sc3nnc(N)s3)ncnc2s1 | 65% (active) |
| CCCc1cc(=O)oc2cc(OC)c(C(=O)CC(C)C)c(OC)c12 | 67% (active) |
| O=C(NOCCOc1ccccc1)c1ccccc1 | 0% |
| CC(c1cccc(S(=O)(=O)NCc2cccc(C(F)(F)F)c2)c1)N1CCC(N2CCCCC2)CC1 (stereo not given) | 35% |
| CC1CCN(c2nc(C(=O)NCCc3ccc(Cl)c(Cl)c3)c(C(C)C)s2)CC1 | 38% |
| OCCN1CCN(Cc2cccc(-c3ccc(-c4nc5ccc(C(F)(F)F)cc5[nH]4)cc3)c2)CC1 | 85% (active) |
| Cc1cnc(-c2ccc(NC(=O)c3coc4ccc(N5C[C@@H](C)N(C)[C@@H](C)C5)cc34)cc2)o1 | 39% |
| CN1CCC(NCc2cccc(-c3cccc(S(=O)(=O)NCc4ccccc4)c3)c2)CC1 | 6% |
| COc1ccc(CNC2CCN(C)CC2)cc1-c1ccc(S(=O)(=O)NC2CCC2)c(C)c1 | 96% (active) |
| CN1CCN(CCCN(Cc2csc(-c3ccc(CNCc4ccccc4)cc3)n2)S(=O)(=O)c2ccccc2Cl)CC1 | 81% (active) |
| Cc1ccc(-c2cccc3c(NC(=O)Nc4ccc5nccc(N6CCN(C)CC6)c5c4)cccc23)cn1 | 89% (active) |
| CCCCCCCCOc1c(OCC)cc(Cc2cnc(N)nc2N)cc1OCC | -1% |
| C=CCN1C(=O)C(C(C)=O)=C(O)C1c1ccccc1 (stereo not given) | 97% (active) |
| O=[N+]([O-])c1cccc(CNCC2CCN(Cc3ccc4ccccc4c3)CC2)c1 | 42% |
| COc1ccc2nccc([C@@H](O)CN3CCC(NC(=O)c4[nH]c5ccccc5c4-c4ccccc4)CC3)c2c1 | 68% (active) |
| OC(CNc1cccc(Cl)c1)Cn1c2ccc(Cl)cc2c2cc(Cl)ccc21 (stereo not given) | 33% |

| Structure (SMILES) | growth inhibition |
| --- | --- |
| Cc1cc(N[C@@H](Cc2ccccc2)C(=O)Nc2ccccc2)nc(NCCc2cccnc2)n1 | 57% (active) |
| Cc1cccc2[nH]c(-c3cccc(-c4cccc(NC(=O)c5ccoc5)c4)c3)nc12 | 71% (active) |
| CC(C)CCN1CCC(Oc2ccc(NC(=O)c3ccc(F)cc3)cc2Cl)CC1 | 88% (active) |
| Cc1cccc2[nH]c(-c3cccc(-c4cccc(CNCc5cnn(-c6ccccc6)n5)c4)c3)nc12 | 38% |
| CC1(CCc2ccccc2)N=C(Nc2ccc(Cl)cc2)N=C(N)C1c1ccc(Cl)c(Cl)c1 (stereo not given) | 98% (active) |
| Cc1[nH]c(C)c(-c2ccc(OCc3cc(C(F)(F)F)cc(C(F)(F)F)c3)nc2)c(=O)c1Br | 96% (active) |
| O=C1C([N+](=O)[O-])=C(O)c2cccc(F)c21 | 13% |
| Oc1ccc(Cl)cc1Nc1nc(C(F)(F)F)nc2ccccc12 | 63% (active) |
| Cc1ccc2nc(C)n(C3CCN(C(=O)C4(c5ccccc5)CC4)CC3)c2c1 | 83% (active) |
| CCCCCc1ccc(N2C(N)=NC(N)=NC2(C)C)cc1 | 1% |
| O=S(=O)(c1ccc(Cl)cc1Cl)N1CCCCC(c2ccc(C(F)(F)F)cc2)=N1 | 99% (active) |
| O=C(NCc1ccccc1)c1ncn(CCCN2CCC(N3CCCC3)CC2)c1-c1ccc(Cl)c(Cl)c1 | 36% |
| CC[C@H]1CN2CCc3cc(OC)c(OC)cc3[C@@H]2C[C@@H]1CC1=NCCc2c1[nH]c1ccc(OCc3ccccc3)cc21 | 89% (active) |
| CCNc1cc(CCCC(=O)OCC)nc(Nc2ccc(C)cc2)n1 | 63% (active) |
| CN1CCC(NCc2cccc(-c3ccc(S(=O)(=O)NCCc4ccccn4)cc3)c2)CC1 | 1% |
| Clc1ccc(Sc2cncnc2N2CCOCC2)cc1 | -6% |
| Cc1cc2ccc(-c3cccc(CN)c3)cc2nc1N | 1% |
| CC(=O)N1CCN(c2ccc(NC(=O)c3oc(-c4ccccc4)nc3C(F)(F)F)cn2)CC1 | 93% (active) |
| COc1cc(Nc2nccc(N3CCC(NS(=O)(=O)c4ccc(NC(C)=O)cc4)CC3)n2)cc(OC)c1OC | 42% |
| CCNc1cc(-c2cccc(OC)c2)nc(Nc2ccc(F)cc2)n1 | 23% |

Test: human hepatoma cell viability loss – ATP luminescence, cytotoxicity control for P. falciparum antimalarial project, primary screen (AID 2303);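 also: 0% = DMSO wells and 100% = digitonin-killed cells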
Details: HepG2 viability, 24-48 h, at 10 µM, active compounds read high

| Structure (SMILES) | inhibition |
| --- | --- |
| O=[N+]([O-])c1cccc(C=NNc2ccnc3cc(F)ccc23)c1 | 4% |
| COc1cc(N(Cc2ccc(F)cc2)C(=O)c2ccc(-c3ccccc3)cc2)ccc1OCCN1CCCC1 | 11% |
| CCCCNc1c(C(=O)OCC)c(C)nc2c1[nH]c1ccccc12 | -3% |
| COc1ccc(/C=C/C(=O)NCCCCCN2CCC(c3c[nH]c4ccccc34)CC2)cc1O | 9% |
| CCc1cc2c(Sc3nnc(N)s3)ncnc2s1 | -20% |
| CCCc1cc(=O)oc2cc(OC)c(C(=O)CC(C)C)c(OC)c12 | 3% |
| O=C(NOCCOc1ccccc1)c1ccccc1 | 0% |
| CC(c1cccc(S(=O)(=O)NCc2cccc(C(F)(F)F)c2)c1)N1CCC(N2CCCCC2)CC1 (stereo not given) | 37% |
| CC1CCN(c2nc(C(=O)NCCc3ccc(Cl)c(Cl)c3)c(C(C)C)s2)CC1 | -3% |
| OCCN1CCN(Cc2cccc(-c3ccc(-c4nc5ccc(C(F)(F)F)cc5[nH]4)cc3)c2)CC1 | 19% |
| Cc1cnc(-c2ccc(NC(=O)c3coc4ccc(N5C[C@@H](C)N(C)[C@@H](C)C5)cc34)cc2)o1 | 18% |
| CN1CCC(NCc2cccc(-c3cccc(S(=O)(=O)NCc4ccccc4)c3)c2)CC1 | 57% (active) |
| COc1ccc(CNC2CCN(C)CC2)cc1-c1ccc(S(=O)(=O)NC2CCC2)c(C)c1 | 24% |
| CN1CCN(CCCN(Cc2csc(-c3ccc(CNCc4ccccc4)cc3)n2)S(=O)(=O)c2ccccc2Cl)CC1 | 13% |
| Cc1ccc(-c2cccc3c(NC(=O)Nc4ccc5nccc(N6CCN(C)CC6)c5c4)cccc23)cn1 | 6% |
| CCCCCCCCOc1c(OCC)cc(Cc2cnc(N)nc2N)cc1OCC | 25% |
| C=CCN1C(=O)C(C(C)=O)=C(O)C1c1ccccc1 (stereo not given) | 41% |
| O=[N+]([O-])c1cccc(CNCC2CCN(Cc3ccc4ccccc4c3)CC2)c1 | 18% |
| COc1ccc2nccc([C@@H](O)CN3CCC(NC(=O)c4[nH]c5ccccc5c4-c4ccccc4)CC3)c2c1 | 18% |
| OC(CNc1cccc(Cl)c1)Cn1c2ccc(Cl)cc2c2cc(Cl)ccc21 (stereo not given) | 8% |

| Structure (SMILES) | inhibition |
| --- | --- |
| Cc1cc(N[C@@H](Cc2ccccc2)C(=O)Nc2ccccc2)nc(NCCc2cccnc2)n1 | 32% |
| Cc1cccc2[nH]c(-c3cccc(-c4cccc(NC(=O)c5ccoc5)c4)c3)nc12 | 19% |
| CC(C)CCN1CCC(Oc2ccc(NC(=O)c3ccc(F)cc3)cc2Cl)CC1 | 33% |
| Cc1cccc2[nH]c(-c3cccc(-c4cccc(CNCc5cnn(-c6ccccc6)n5)c4)c3)nc12 | 12% |
| CC1(CCc2ccccc2)N=C(Nc2ccc(Cl)cc2)N=C(N)C1c1ccc(Cl)c(Cl)c1 (stereo not given) | 81% (active) |
| Cc1[nH]c(C)c(-c2ccc(OCc3cc(C(F)(F)F)cc(C(F)(F)F)c3)nc2)c(=O)c1Br | 28% |
| O=C1C([N+](=O)[O-])=C(O)c2cccc(F)c21 | 9% |
| Oc1ccc(Cl)cc1Nc1nc(C(F)(F)F)nc2ccccc12 | 16% |
| Cc1ccc2nc(C)n(C3CCN(C(=O)C4(c5ccccc5)CC4)CC3)c2c1 | 8% |
| CCCCCc1ccc(N2C(N)=NC(N)=NC2(C)C)cc1 | 59% (active) |
| O=S(=O)(c1ccc(Cl)cc1Cl)N1CCCCC(c2ccc(C(F)(F)F)cc2)=N1 | 10% |
| O=C(NCc1ccccc1)c1ncn(CCCN2CCC(N3CCCC3)CC2)c1-c1ccc(Cl)c(Cl)c1 | 8% |
| CC[C@H]1CN2CCc3cc(OC)c(OC)cc3[C@@H]2C[C@@H]1CC1=NCCc2c1[nH]c1ccc(OCc3ccccc3)cc21 | 57% (active) |
| CCNc1cc(CCCC(=O)OCC)nc(Nc2ccc(C)cc2)n1 | 17% |
| CN1CCC(NCc2cccc(-c3ccc(S(=O)(=O)NCCc4ccccn4)cc3)c2)CC1 | 10% |
| Clc1ccc(Sc2cncnc2N2CCOCC2)cc1 | 66% (active) |
| Cc1cc2ccc(-c3cccc(CN)c3)cc2nc1N | -4% |
| CC(=O)N1CCN(c2ccc(NC(=O)c3oc(-c4ccccc4)nc3C(F)(F)F)cn2)CC1 | -6% |
| COc1cc(Nc2nccc(N3CCC(NS(=O)(=O)c4ccc(NC(C)=O)cc4)CC3)n2)cc(OC)c1OC | -5% |
| CCNc1cc(-c2cccc(OC)c2)nc(Nc2ccc(F)cc2)n1 | 11% |
